Screening results as filed in PubChem BioAssay.
PI5P4K alpha inh = qHTS for Inhibitors of phosphatidylinositol 5-phosphate 4-kinase (PI5P4K). Phosphatidylinositol 5-phosphate 4-kinase type-2 alpha (Homo sapiens), P48426. PI5P4Kalpha enzyme, ADP-Glo luminescence, 60 min; hits give low values. max response, %. 330,000 tested, 1.2% active. AID 652105, 2013; active = max response of -50% or lower; inconclusive = between -30% and -50%; inactive = -30% or higher; note: value at the top dose of about 77 µM
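ADP-Glo luminescence end-point read after a 60 min room-temperature kinase reaction of PI5P4Kalpha plus substrate, initiated with ATP at 5 microM final. Buffer: 0.038 M HEPES pH 7.4, EGTA, 0.1% CHAPS, 5% DMSO.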
BLM helicase inh = qHTS Assay for Inhibitors of Bloom's syndrome helicase (BLM) | 350,000 tested, 0.2% active | Potency, µM (titrated, usually from 56.1 µM), for inactives: top-dose activity change, negative = inhibition, hits mostly inhibitors | AID 2528, 2010 | recombinant BLM DNA unwinding, fluorescence dequenching | RecQ-like DNA helicase BLM (Homo sapiens), P54132;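 note: potency is the fitted concentration of half-maximal effect; plate controls were vehicle for no effect and no enzyme for full effect; nearly all actives have a fitted effect of over 35% in size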
KAT2A inh = qHTS Assay for Inhibitors of GCN5L2; GCN5L2 HAT assay, ThioGlo1 CoA-SH fluorescence; 390,000 tested, 0.21% active; Potency, µM (highest dose often 58.9 µM), inactives show top-dose activity change, negative = inhibition, actives largely listed as inhibitors; AID 504327, 2011; Histone acetyltransferase KAT2A (Homo sapiens), Q92830; note: potency is the fitted concentration of half-maximal effect
Target sequence (Q92830 whole entry, looked up): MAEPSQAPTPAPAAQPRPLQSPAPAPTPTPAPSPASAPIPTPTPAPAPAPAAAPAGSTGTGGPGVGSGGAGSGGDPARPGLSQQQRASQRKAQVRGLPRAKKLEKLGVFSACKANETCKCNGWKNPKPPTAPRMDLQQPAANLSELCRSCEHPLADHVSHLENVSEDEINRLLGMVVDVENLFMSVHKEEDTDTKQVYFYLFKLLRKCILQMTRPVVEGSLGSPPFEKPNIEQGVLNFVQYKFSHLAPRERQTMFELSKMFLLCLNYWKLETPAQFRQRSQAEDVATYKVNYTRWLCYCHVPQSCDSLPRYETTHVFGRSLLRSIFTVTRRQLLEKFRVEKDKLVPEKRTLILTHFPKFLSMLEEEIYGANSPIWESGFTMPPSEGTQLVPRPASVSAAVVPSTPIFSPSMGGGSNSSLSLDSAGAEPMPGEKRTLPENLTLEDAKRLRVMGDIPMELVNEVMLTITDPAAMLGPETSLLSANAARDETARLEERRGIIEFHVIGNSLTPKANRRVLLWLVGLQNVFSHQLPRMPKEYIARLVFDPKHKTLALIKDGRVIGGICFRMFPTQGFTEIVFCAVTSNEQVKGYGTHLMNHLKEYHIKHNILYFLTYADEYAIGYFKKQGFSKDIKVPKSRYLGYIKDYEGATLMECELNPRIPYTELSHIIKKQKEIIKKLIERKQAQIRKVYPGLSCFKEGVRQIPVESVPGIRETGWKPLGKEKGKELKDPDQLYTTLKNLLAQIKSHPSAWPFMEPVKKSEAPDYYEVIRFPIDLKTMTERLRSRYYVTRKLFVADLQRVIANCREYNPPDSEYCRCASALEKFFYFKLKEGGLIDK
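qHTS, 1536-well. 20nM enzyme, pH 7.5 HEPES/EDTA/Tween-20 buffer; 15 min compound preinc., RT. Start: 75uM H3(1-25), 70uM AcCoA, 50uM ThioGlo1. Read Ex340/Em540 at t=0 (autofluorescence flag) and t=20 min.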
RECQ1 inh = qHTS Assay for Inhibitors of RecQ-Like Dna Helicase 1 (RECQ1) | ATP-dependent DNA helicase Q1 (Homo sapiens), P46063 | RECQ1 DNA unwinding, red fluorescence kinetic read | Potency, µM (titrated, usually from 57.3 µM), for inactives: top-dose activity, negative = inhibition, most hits filed as inhibitors | 240,000 tested, 0.54% active;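 note: potency is the fitted concentration of half-maximal effect; plate controls were vehicle for no effect and no enzyme for full effect; nearly all actives have a fitted effect of over 30% in size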
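50 nM RECQ1T1 preincubated 15 min with compound in Tris pH 8.0 buffer with MgCl2, DTT, Tween-20 and 2.5 ug/ml poly(dI-dC); started with 200 nM TAMRA/BHQ-2 forked duplex and 2 mM ATP. Unwinding read as fluorescence (525/598 nm), two reads 2 h apart.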
APE1 inh-1 = qHTS Assay for Inhibitors of the Human Apurinic/apyrimidinic Endonuclease 1 (APE1); DNA repair nuclease/redox regulator APEX1 (Homo sapiens), P27695; recombinant APE1, TAMRA/BHQ-2 abasic DNA cleavage fluorescence; Potency, µM (top dose mostly 65.8 µM), without a hit: at the top dose activity change, negative = inhibition, hits mostly inhibitors; 350,000 tested, 0.35% active;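 note: potency is the fitted concentration of half-maximal effect; plate controls were vehicle for no effect and reference inhibitor for full effect; nearly all actives have a fitted effect of over 55% in size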
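Measures dequenching upon AP-site incision of a 5'-TAMRA/3'-BHQ-2 THF-containing duplex, 50 nM; human APE1 0.75 nM after 15 min room-temperature exposure to compound; kinetic three-point read at one-minute spacing.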
FEN1 inh = qHTS Assay for the Inhibitors of Human Flap endonuclease 1 (FEN1). Potency, µM (series often up to 114 µM), for inactives: at the highest dose activity change, negative = inhibition, hits mostly inhibitors. Recombinant FEN1 flap cleavage, fluorescence, 15 min. 390,000 tested, 0.35% active. P39748; note: potency is the fitted concentration of half-maximal effect; nearly all actives have a fitted effect of over 65% in size
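Recombinant FEN1 (10 nM) was preincubated with pin-transferred compounds for 15 min at room temperature, then flap DNA substrate (50 nM final) was added. Plates were read at 0 and 15 min, and normalized concentration–response data were fitted to a four-parameter Hill equation.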
APE1 dye cs = Counterscreen for APE1 Inhibitors: Fluorescent Dye Displacement Assay | shares compounds with APE1 inh-1 | 480 tested, 7% active | AID 2564, 2010 | DNA fluorescent dye displacement counterscreen, fluorescence | Potency, µM (highest dose often 28.5 µM), for inactives: at the top dose activity change, negative = inhibition, most hits filed as inhibitors;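 note: loss of thiazole orange fluorescence as the dye is displaced from duplex DNA; potency is the fitted concentration of half-maximal effect; 0% = ThO with dsDNA and no compound and -100% = ThO without dsDNA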
EndoIV counter = Counterscreen for APE1 Inhibitors: qHTS Assay for Inhibitors of Endonuclease IV; AID 2565, 2010; Potency, µM (top dose mostly 27.1 µM), without a hit: top-dose activity change, negative = inhibition, actives largely listed as inhibitors; 560 tested, 4% active; E. coli Endo IV, fluorogenic AP-site DNA cleavage; shares compounds with APE1 inh-1;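 note: potency is the fitted concentration of half-maximal effect; plate controls were uninhibited enzyme wells for no effect and no enzyme buffer wells for full effect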
APE1 inh-2 = Confirmation qHTS Assay for Inhibitors of the Human Apurinic/apyrimidinic Endonuclease 1 (APE1). Potency, µM (series often up to 57.1 µM), inactives show at the highest dose activity change, negative = inhibition, hits mostly inhibitors. AID 2572, 2010. 750 tested, 44% active. purified APE1, fluorogenic abasic-site DNA cleavage. shares compounds with APE1 inh-1; note: potency is the fitted concentration of half-maximal effect; nearly all actives have a fitted effect of over 30% in size
APE1 FP inh = qHTS FP-Based Assay for Inhibitors of the Human Apurinic/apyrimidinic Endonuclease 1 (APE1) | shares compounds with APE1 inh-1 | APE1 binding to TAMRA-labelled double-stranded DNA, fluorescence polarization displacement | Potency, µM (series often up to 28.5 µM), without a hit: at the top dose activity, negative = inhibition, actives largely listed as inhibitors | 480 tested, 7% active | AID 2573, 2010; note: potency is the fitted concentration of half-maximal effect
Starred values were filed as active, the others as inactive; i = inactive; ? = inconclusive; / = no result given; ! = a repeat was not active; [ ] = remark or other dose. An excerpt weighted towards active compounds, which were near 1.5% of everything screened. Unless noted, calls come from the whole dose curve; as a rule, active = well fitted curve in the direction sought with a large enough effect; inconclusive = small, poorly fitted or top-dose-only effect, or another doubt; inactive = no such curve, though single readings can be large; an effect the other way counts as inactive or inconclusive. Unless noted, % is set by controls: 0 for no effect and ±100 for the full control effect.

SMILES	PI5P4K alpha inh	BLM helicase inh	KAT2A inh	RECQ1 inh	APE1 inh-1	FEN1 inh	EndoIV counter	APE1 inh-2	others
CCOCCCNC(=O)c1cc2c(-c3ccc(Cl)cc3)nn(C)c2s1	0.8	-5.8%	-8.9%	-8.1%	-7.6%	-13.3%	/	/
COC(=O)C(C(=O)OC)C1c2ccccc2C=C(C)N1C(=O)OC (stereo not drawn)	/	0.4%[12.4 µM]	/	i[11.5 µM]	8.9%[12.4 µM]	/	/	/
Cc1ccc(S(=O)(=O)NNC(=O)c2ccc(C(=O)N(c3ccccc3)c3ccccc3)cc2)cc1	/	/	/	/	/	-6.2%	/	/
COc1ccc(CCNC(=O)c2ccc3nc(-c4ccco4)c(-c4ccco4)nc3c2)cc1OC	-54.7*	14.1µM*	?	15.8µM*	8.91µM*!	?	/	15.8µM*
COc1ccc(-c2coc3cc(O)ccc3c2=O)c(O)c1O	/	-23.3%	?	3.98µM*	3.16µM*	/	36.8%[57.1 µM]	-86.6%
CCC(CC)C1C(C#N)=C(N)Oc2cc(C)oc(=O)c21 (stereo not drawn)	/	-5.2%	-3.3%	-11.3%	16.7%	7.0%	/	/
O=[N+]([O-])c1ccc(/C=C2\C=Cc3ccccc32)cc1	/	/	/	/	/	7.3%	/	/
Cc1cc2c(n1-c1ccc(C(=O)NCC(C)c3ccccc3)cc1)CCCC2 (stereo not drawn)	/	-3.2%	1.6%	/	/	13.1%	/	/
CC1=C(C(=O)OCc2ccccc2)C(c2cccc([N+](=O)[O-])c2)NC(=O)N1CCCCCC(=O)O (stereo not drawn)	-15.2	2.4%	-2.1%	-1.4%	0.0%	-18.7%	/	/
NC(N)=NCCC[C@@H](N)C(=O)NCC(=O)N[C@@H](CC(=O)O)C(=O)N[C@@H](Cc1c[nH]c2ccccc12)C(=O)O	/	-3.7%	-21.5%	-2.1%	-3.5%	/	/	/
CCOc1nc(C#N)nc(N(c2ccccc2)c2ccccc2)n1	/	/	/	/	/	2.1%	/	/
CN(C)[C@H]1C(=O)C(C(=O)NCN2CCCC2)=C(O)[C@]2(O)C(=O)C3=C(O)c4c(O)cccc4[C@@](C)(O)[C@H]3C[C@@H]12	/	-13.4%[21.4 µM]	?	-21.5%[25.9 µM]	/	/	-8.9%	-10.9%[24.4 µM]	APE1 dye cs=5.2%;APE1 FP inh=?
Oc1ccc(/C=N/N2CCOCC2)c(O)c1O	-21.5	-7.5%	2.7%	11.8%	7.08µM*	?	20.5%	?	APE1 dye cs=-5.4%;APE1 FP inh=-13.4%
Clc1ccc(N2N=C(c3cccs3)CC2c2ccco2)cc1 (stereo not drawn)	15.9	-10.8%	-25.5%	-18.5%	11.7%	0.8%	/	-31.1%
CCOC(=O)Cc1cc(=O)n2[nH]c(-c3ccccc3)cc2n1	/	-10.7%	0.6%	-4.6%	-0.9%	0.3%	/	/
Nc1ccc(N)c(C(=O)O)c1	-90.8*	5.62µM*	7.94µM*	11.2µM*	1.26µM*	?	/	2.24µM*
Cc1ccccc1NC(=O)Cn1nc(C(=O)O)c2ccccc2c1=O	-0.7	-0.5%	-3.0%	/	35.0%	3.3%	/	/
CCc1cc2c(=O)c(-c3nc4ccccc4n3C)coc2c(CN2CCN(C)CC2)c1O	1.8	-11.7%	-5.9%	?	?	1.6%	/	?
CCOC(=O)c1[nH]c2ccc(C)cc2c1NC(=O)CN1CCCCC1	3.9	-3.0%	-18.3%	-3.8%	1.6%	-6.7%	/	/
CC(C)=CCC/C(C)=C/CC/C(C)=C/CC/C(C)=C/C(=O)O	/	-26.9%	?	-16.8%	-1.6%	/	/	/
COc1ccc(-c2ccc(SCC(=O)Nc3nccs3)nn2)cc1OC	7.0	-0.5%	-14.3%	i	9.8%	-0.2%	/	39.8µM*
NC(=O)Cn1c(=O)n(Cc2ccco2)c(=O)c2c3c(sc21)CCCCC3	/	?	-27.6%	?	?	-12.3%	3.5%	10µM*	APE1 dye cs=?;APE1 FP inh=?
CCn1c(SCC(=O)NCc2ccco2)nnc1-c1cccs1	/	-20.5%	-16.3%	-4.8%	35.5µM*	0.4%	-1.7%	?	APE1 dye cs=?;APE1 FP inh=-14.2%
Cc1sc2ncnc(SCC(=O)NC(=O)NCc3ccco3)c2c1C	/	-27.2%	-6.3%	?	28.2µM*	-20.1%	-0.6%	?	APE1 dye cs=15.1%;APE1 FP inh=19.9%
CCCCCCCCCCCCCCCC(=O)NC(C)C(=O)O (stereo not drawn)	/	-0.3%	/	i	-2.1%	/	/	/
